Results published in PubChem BioAssay (NCI).
Compounds without any hit were thinned out: in the full panel of roughly 83,000, 20% have a hit.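 A percent growth of 40 corresponds to 60% growth inhibition; 0 means no net growth; -100 means all cells died. Active threshold: below 10.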 Calls of active or inactive are those of the source.

The compounds below were run on LOX IMVI melanoma (assay: NCI-60 one-dose screen, 48 h (100 = growth as untreated, 0 = no growth, -100 = all killed)). Conditions: 10 µM unless noted.

Row | Structure (SMILES) | growth
1 | COc1ccccc1-c1ccc2c(N)c(C(=O)c3ccc4c(c3)OCO4)sc2n1 | 58% (inactive)
2 | CC(=O)C1=C(O)C=C2Oc3c(C(=O)/C=C/c4cc(C(F)(F)F)cc(C(F)(F)F)c4)c(O)c(C)c(O)c3[C@]2(C)C1=O | -85.4% (active)
3 | CC/C=C\C[C@H](O)C/C=C1/C(=O)C=C[C@@H]1C/C=C\CCCC(=O)NC(C)C | -46.9% (active)
4 | CS(CCCCN=C=S)=NC(=O)c1c(F)c(F)c(F)c(F)c1F (stereo unspecified) | 28.3% (inactive)
5 | NC1=CC(=O)C(=O)c2ccccc21 | 7.65% (active)
6 | COc1ccc(C(=O)c2sc3nc4c(c(C(F)(F)F)c3c2N)CN(C(C)=O)CC4)cc1OC | 78.4% (inactive)
7 | COc1cc(C(=O)/C=C/c2c(C)n([O-])c3ccc(C)cc3[n+]2=O)cc(OC)c1OC | 33% (inactive)
8 | CCn1cc2c(cc1=O)-c1nc3ccccc3c3ccnc(c13)C2=O | 57% (inactive)
9 | CCOc1ccc(Nc2nc(-c3c(C)nc4ncccn34)cs2)cc1 | 23.1% (inactive)
10 | CCOC(=O)C12CCCC1=CC(=O)CC2 (stereo unspecified) | 100% (inactive)
11 | CCCC(=O)Oc1ccc(/C(=C(/CC)Cc2ccccc2)c2ccc(OCCN3CCCC3)cc2)cc1 | 25.2% (inactive)
12 | C=C1CCC2C3(C)COC(c4ccc(OC)cc4Br)OC3CCC2(C)C1/C=C/C1=CCOC1=O (stereo unspecified) | 71.1% (inactive)
13 | CS(=O)(=O)c1c(Nc2ccccc2)n[nH]c1N | 89.8% (inactive)
14 | CC/C=C\C[C@H](O)C/C=C1/C(=O)C=C[C@@H]1C/C=C\CCCC(N)=O | -56.2% (active)
15 | CCN(CC)C12CCCCC1(C)C(C#N)(C#N)C(C#N)=C(N)O2 (stereo unspecified) | 98.9% (inactive)
16 | O=C1c2c[n+](Cc3ccccc3)ccc2-c2nc3ccccc3c3ccnc1c23 | -37.1% (active)
17 | O=c1ccc2cc3ccccc3cc2[nH]1 | 102% (inactive)
18 | O=C(Nc1cccc2[nH]c(C(F)(F)F)nc12)c1ccc(Br)cc1F | 35.9% (inactive)
19 | COc1cnc2c(c1)C(=O)c1c-2n(CCCBr)c(=O)c2cc([N+](=O)[O-])ccc12 | -54.2% (active)
20 | Clc1cccc(Nc2nc(Nc3cnc4ccccc4c3)c3[nH]cnc3n2)c1 | 77.4% (inactive)
21 | CC(C)Oc1nc2c(c(=O)n(C)c(=O)n2C)n1C | 98.9% (inactive)
22 | CC/C=C\C[C@H](F)C/C=C1/C(=O)C=C[C@@H]1C/C=C\CCCC(=O)OC | -49.7% (active)
23 | O=C(/C=C/c1cc2ccccc2[nH]c1=O)/C=C/c1cc2ccccc2[nH]c1=O | -65.4% (active)
24 | COc1ccc(-c2cnoc2-c2cc(OC)c3c(c2)OCCO3)cc1 | 17.4% (inactive)
25 | CC/C(Cc1ccccc1)=C(\c1ccc(OCCN2CCCC2)cc1)c1ccc(OC(C)=O)cc1 | 48.2% (inactive)
26 | C[C@]12C[C@@H](c3ccoc3)OC(=O)[C@@H]1CC[C@]1(C)[C@@H]2CC[C@@H](O)[C@]1(C)O | 70.5% (inactive)
